Reference: PubChem BioAssay (EPA / NIEHS)
Results filed as inconclusive are left out. Activity calls are given as the source filed them. Rule for the calls: active = hit-call score of the fitted dose curve at least 0.9, where 1 is the maximum; inconclusive = response in the unintended direction; inactive = score below 0.9.

target: PGR (gene 5241) (UniProt P06401); assay: TOX21_PR_BLA_Followup_Antagonist_ratio: Tox21 HEK293 Progesterone Receptor (PR) Antagonism Beta-lactamase Follow-Up Assay, Ratio (AID 2283934);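 note: PR-UAS-bla HEK293T cells stimulated with 1 nM R5020 agonist for 16 hr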
Sequence (P06401 whole entry, looked up): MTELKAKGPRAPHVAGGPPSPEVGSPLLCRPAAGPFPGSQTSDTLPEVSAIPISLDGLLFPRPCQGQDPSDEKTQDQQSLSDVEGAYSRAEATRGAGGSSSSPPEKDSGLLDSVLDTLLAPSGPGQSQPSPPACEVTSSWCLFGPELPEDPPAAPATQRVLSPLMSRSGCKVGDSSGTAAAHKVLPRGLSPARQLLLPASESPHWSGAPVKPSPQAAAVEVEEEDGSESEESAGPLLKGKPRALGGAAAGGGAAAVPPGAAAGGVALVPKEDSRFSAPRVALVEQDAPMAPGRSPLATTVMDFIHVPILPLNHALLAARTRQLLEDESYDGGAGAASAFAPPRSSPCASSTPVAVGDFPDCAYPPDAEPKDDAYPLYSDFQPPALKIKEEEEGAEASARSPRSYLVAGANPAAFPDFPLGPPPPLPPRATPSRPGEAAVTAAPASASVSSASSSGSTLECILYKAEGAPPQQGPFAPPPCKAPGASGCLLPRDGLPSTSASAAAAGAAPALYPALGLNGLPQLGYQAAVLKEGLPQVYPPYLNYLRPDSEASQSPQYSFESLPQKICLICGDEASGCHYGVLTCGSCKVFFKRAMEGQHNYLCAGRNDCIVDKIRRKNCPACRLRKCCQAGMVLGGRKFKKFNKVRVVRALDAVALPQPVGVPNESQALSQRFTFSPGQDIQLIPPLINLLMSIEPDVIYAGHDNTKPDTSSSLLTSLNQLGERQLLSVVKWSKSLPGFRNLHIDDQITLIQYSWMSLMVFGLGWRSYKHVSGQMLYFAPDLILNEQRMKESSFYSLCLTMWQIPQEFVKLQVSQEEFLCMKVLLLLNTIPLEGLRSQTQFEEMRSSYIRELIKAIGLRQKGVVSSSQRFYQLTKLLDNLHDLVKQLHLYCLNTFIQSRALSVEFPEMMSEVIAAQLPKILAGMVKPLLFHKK
How it was run: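 Readout is the blue/green (ch2/ch1) substrate cleavage ratio after 2 hours at room temperature, following 16 hr co-treatment of PR-bla HEK293T cells with compound and 1nM promegestone. Multiplexed CellTiter-Glo viability flags cytotoxicity; DMSO baseline.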

Row | Compound | AC50 | outcome
1 | CC(C)C[C@H](NC(=O)[C@H](Cc1ccccc1)NC(=O)c1cnccn1)B(O)O | 0.168 µM (active) | 
2 | O=C(Nc1ccc(Cl)c(Cl)c1)C1CC1 |  | inactive
3 | Oc1ccc(N=Nc2ccccc2)cc1 | 27.5 µM (active) | 
4 | COC(=O)C1=C(C)NC(C)=C(C(=O)OCCN2CCN(C(c3ccccc3)c3ccccc3)CC2)C1c1cccc([N+](=O)[O-])c1 (stereo not drawn) |  | inactive
5 | N#C/C(=C1/SC[C@@H](c2ccc(Cl)cc2Cl)S1)n1ccnc1 | 33 µM (active) | 
6 | C[C@]12C=CC(=O)C=C1[C@@H](F)C[C@@H]1[C@@H]2[C@@H](O)C[C@@]2(C)[C@H]1CC[C@]2(O)C(=O)CO |  | inactive
7 | O=C1Nc2ccc(Cl)cc2[C@@](C#CC2CC2)(C(F)(F)F)O1 | 17 µM (active) | 
8 | CC(=O)Oc1ccc2c(c1)CC[C@@H]1[C@@H]2CC[C@]2(C)[C@@H](O)CC[C@@H]12 | 0.846 µM (active) | 
9 | CC(C)C[C@H](NC(=O)[C@H](CCc1ccccc1)NC(=O)CN1CCOCC1)C(=O)N[C@@H](Cc1ccccc1)C(=O)N[C@@H](CC(C)C)C(=O)[C@@]1(C)CO1 | 15.9 µM (active) | 
10 | NC(=O)n1c(O)c(C(=O)c2cccs2)c2cc(Cl)ccc21 |  | inactive
11 | CCC(=C(CC)c1ccc(O)cc1)c1ccc(O)cc1 | 23.7 µM (active) | 
12 | C#C[C@]1(O)CC[C@H]2[C@@H]3CCc4cc(OC5CCCC5)ccc4[C@H]3CC[C@@]21C | 13.6 µM (active) | 
13 | Cc1ccc(/C=N/n2c(-c3ccccc3)csc2=S)cc1 | 23 µM (active) | 
14 | COC(=O)C1=C(C)NC(COC(N)=O)=C(C(=O)OC(C)C)C1c1cccc(Cl)c1Cl (stereo not drawn) |  | inactive
15 | COC(=O)C1=C(C)NC(C)=C(C(=O)OCC(C)=O)C1c1ccccc1[N+](=O)[O-] (stereo not drawn) |  | inactive
16 | COCCOC(=O)C1=C(C)NC(C)=C(C(=O)OC/C=C/c2ccccc2)C1c1cccc([N+](=O)[O-])c1 (stereo not drawn) | 6.12 µM (active) | 
17 | C=C1C(CCl)(CCl)C2(Cl)C(Cl)C(Cl)C1(Cl)C2(Cl)Cl (stereo not drawn) | 23 µM (active) | 

test system: not listed separately; assay: TOX21_PR_BLA_Followup_Agonist_viability: Viability Assessment in the Tox21 HEK293 Progesterone Receptor (PR) Agonism Beta-lactamase Follow-Up Assay (AID 2283935);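 note: signal loss means lower viability so actives are cytotoxic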
How it was run: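 Run multiplexed with the beta-lactamase FRET read, this endpoint measures ATP by CellTiter-Glo luminescence (30 min, room temperature). PR-UAS-bla HEK293T cells received compound 6 hr after plating and were then incubated 16 hr at 37C in 2% stripped serum.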

Row | Compound | outcome
18 | CC(C)C[C@H](NC(=O)[C@H](Cc1ccccc1)NC(=O)c1cnccn1)B(O)O | inactive
19 | O=C(Nc1ccc(Cl)c(Cl)c1)C1CC1 | inactive
20 | Oc1ccc(N=Nc2ccccc2)cc1 | inactive
21 | COC(=O)C1=C(C)NC(C)=C(C(=O)OCCN2CCN(C(c3ccccc3)c3ccccc3)CC2)C1c1cccc([N+](=O)[O-])c1 (stereo not drawn) | inactive
22 | N#C/C(=C1/SC[C@@H](c2ccc(Cl)cc2Cl)S1)n1ccnc1 | inactive
23 | O=C1Nc2ccc(Cl)cc2[C@@](C#CC2CC2)(C(F)(F)F)O1 | inactive
24 | CC(=O)Oc1ccc2c(c1)CC[C@@H]1[C@@H]2CC[C@]2(C)[C@@H](O)CC[C@@H]12 | inactive
25 | CC(C)C[C@H](NC(=O)[C@H](CCc1ccccc1)NC(=O)CN1CCOCC1)C(=O)N[C@@H](Cc1ccccc1)C(=O)N[C@@H](CC(C)C)C(=O)[C@@]1(C)CO1 | inactive
26 | NC(=O)n1c(O)c(C(=O)c2cccs2)c2cc(Cl)ccc21 | inactive
27 | CCC(=C(CC)c1ccc(O)cc1)c1ccc(O)cc1 | inactive
28 | C#C[C@]1(O)CC[C@H]2[C@@H]3CCc4cc(OC5CCCC5)ccc4[C@H]3CC[C@@]21C | inactive
29 | Cc1ccc(/C=N/n2c(-c3ccccc3)csc2=S)cc1 | inactive
30 | COC(=O)C1=C(C)NC(COC(N)=O)=C(C(=O)OC(C)C)C1c1cccc(Cl)c1Cl (stereo not drawn) | inactive
31 | COC(=O)C1=C(C)NC(C)=C(C(=O)OCC(C)=O)C1c1ccccc1[N+](=O)[O-] (stereo not drawn) | inactive
32 | COCCOC(=O)C1=C(C)NC(C)=C(C(=O)OC/C=C/c2ccccc2)C1c1cccc([N+](=O)[O-])c1 (stereo not drawn) | inactive
33 | C=C1C(CCl)(CCl)C2(Cl)C(Cl)C(Cl)C1(Cl)C2(Cl)Cl (stereo not drawn) | inactive
